HTR5A ag ctr: HTR5A agonists in luminescence cell assay, primary screen, counter-screen for OPRM1-OPRD1 heterodimer agonist project, full-deck HTS | activation, % at 9.3 µM | actives 0.61% (n = 340,000) | AID 504692, 2011 | cell-based; in the data active = activation mostly above about 9.5%, no sharp cut-off; inactive = mostly below about 7.6%;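 also: 0% = cells with vehicle only and 100% = reference agonist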
HTR5A inv ctr: HTR5A inverse agonists in luminescence cell assay, primary screen, counter-screen for OPRM1-OPRD1 heterodimer inverse agonist project, full-deck HTS; inhibition, % at 9.3 µM; HTR5A cell line, inverse agonism; actives 0.083% (n = 340,000); in the data active = inhibition mostly above about 23%, no sharp cut-off; inactive = mostly below about 18%;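 also: 0% = cells with DMSO and 100% = no-cell wells with DMSO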
MOR-DOR inv ag: inverse agonists of MOR-DOR heterodimerization, primary screen, cell-based, luminescence. Mu-type opioid receptor (Homo sapiens) + Delta-type opioid receptor (Homo sapiens), …. cell-based MOR-DOR heterodimer luminescence, inverse agonism. inhibition, % at 9.3 µM. actives 0.21% (n = 340,000). AID 504357, 2011; in the data active = inhibition above about 22%, passing the limit was not always enough;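 also: 0% = cells with DMSO and 100% = wells without cells with DMSO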
Target sequence (P35372 whole entry, looked up): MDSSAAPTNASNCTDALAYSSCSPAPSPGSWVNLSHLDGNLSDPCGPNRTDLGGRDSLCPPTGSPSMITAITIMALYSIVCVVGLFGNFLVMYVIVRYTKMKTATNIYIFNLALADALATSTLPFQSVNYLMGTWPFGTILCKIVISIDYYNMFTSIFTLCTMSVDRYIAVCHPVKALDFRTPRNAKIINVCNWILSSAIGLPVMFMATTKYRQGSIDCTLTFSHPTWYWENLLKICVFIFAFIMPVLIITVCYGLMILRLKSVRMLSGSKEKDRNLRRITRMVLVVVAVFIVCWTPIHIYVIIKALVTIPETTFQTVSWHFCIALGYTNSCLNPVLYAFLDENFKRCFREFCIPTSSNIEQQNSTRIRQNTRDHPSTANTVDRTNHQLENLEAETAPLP
Target sequence (P41143 whole entry, looked up): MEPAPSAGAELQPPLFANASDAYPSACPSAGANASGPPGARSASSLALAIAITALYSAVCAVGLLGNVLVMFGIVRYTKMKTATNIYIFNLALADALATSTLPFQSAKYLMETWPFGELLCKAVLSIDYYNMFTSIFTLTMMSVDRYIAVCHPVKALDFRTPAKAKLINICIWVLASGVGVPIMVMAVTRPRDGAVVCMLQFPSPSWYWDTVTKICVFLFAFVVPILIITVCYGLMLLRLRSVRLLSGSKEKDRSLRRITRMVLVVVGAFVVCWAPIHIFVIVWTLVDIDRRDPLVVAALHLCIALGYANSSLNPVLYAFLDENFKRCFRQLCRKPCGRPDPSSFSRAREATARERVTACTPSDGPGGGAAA
MOR-DOR ag: agonists of OPRM1-OPRD1 heterodimerization, primary screen, cell-based, luminescence; AID 504326, 2011; Mu-type opioid receptor (Homo sapiens) + Delta-type opioid receptor (Homo sapiens), …; activation, % at 9.3 µM; actives 0.3% (n = 340,000); cells; in the data active = activation above about 18%;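 also: 0% = vehicle-treated cells and 100% = reference agonist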
Active calls of the source: *; ! = a repeat was not active. Shown are actives, neighbours in structure and some others; about 1.1% of the full set was active somewhere.

c1ccc2c(CCNC3=NCCC3)c[nH]c2c1 was read as HTR5A ag ctr 11*, HTR5A inv ctr -44, MOR-DOR inv ag 14 and MOR-DOR ag -2.
For CCN1/C(=C\C=C\C2=[N+](CC)c3ccccc3C2(C)C)C(C)(C)c2ccccc21 the results were HTR5A ag ctr -11, HTR5A inv ctr 38*, MOR-DOR inv ag -53 and MOR-DOR ag 8.
For CCOC(=O)[C@]1(C#N)[C@@H]2C=CC(C(C)=O)=CN2[C@@H](C(N)=O)[C@@H]1c1ccsc1 the results were HTR5A ag ctr -1, HTR5A inv ctr -8, MOR-DOR inv ag 8 and MOR-DOR ag -2.
For c1coc(CNCCc2c[nH]c3ccccc23)c1 the results were HTR5A ag ctr 13*, HTR5A inv ctr -50, MOR-DOR inv ag 9 and MOR-DOR ag -2.
For CNc1cc(Cl)c2nonc2c1[N+](=O)[O-] the results were HTR5A ag ctr -5, HTR5A inv ctr 16, MOR-DOR inv ag 33* and MOR-DOR ag -6.
`CC(C)OC(=O)c1c(N)n(Cc2ccco2)c2nc3ccccc3nc12` gave HTR5A ag ctr -5, HTR5A inv ctr 11, MOR-DOR inv ag 21 and MOR-DOR ag -4.
For O=C1Nc2ccccc2C1Cc1nc2ccccc2c(=O)n1-c1ccccc1 (centres undefined) the results were HTR5A ag ctr 1, HTR5A inv ctr -14, MOR-DOR inv ag 21 and MOR-DOR ag -4.
O=C(Cc1c(Cl)cccc1Cl)N1CCN(Cc2ccccc2)CC1 was read as HTR5A ag ctr -3, HTR5A inv ctr 10, MOR-DOR inv ag 8 and MOR-DOR ag -1.
Screening CN1C(=O)C(=Cc2sc(=O)n(-c3ccccc3)c2N(C)C)C(=O)N(C)C1=O returned HTR5A ag ctr -1, HTR5A inv ctr -4, MOR-DOR inv ag 16 and MOR-DOR ag -3.
CC(=O)c1ccc2c(c1)C1C(Cl)C(Sc3ccccc3[N+](=O)[O-])CC1C(c1ccccc1[N+](=O)[O-])N2 (centres undefined) was read as HTR5A ag ctr 11*, HTR5A inv ctr 3, MOR-DOR inv ag -37 and MOR-DOR ag 7.
For Cc1cccc(CC(c2cccc(C)c2)N(C)C)c1 (centres undefined) the results were HTR5A ag ctr 3, HTR5A inv ctr -11, MOR-DOR inv ag 3 and MOR-DOR ag -1.
`S=c1[nH]c2ccccc2[nH]1` gave HTR5A ag ctr 10*, HTR5A inv ctr -29, MOR-DOR inv ag 16 and MOR-DOR ag -3.
Screening C[C@H]1CCC[C@@H](O)CCC/C=C/c2cc(O)cc(O)c2C(=O)O1 returned HTR5A ag ctr -2, HTR5A inv ctr -4, MOR-DOR inv ag 2 and MOR-DOR ag 0.
For Cc1nn(Cc2ccccc2)c(Cl)c1C(=O)NC1CCCc2ccccc21 (centres undefined) the results were HTR5A ag ctr 0, HTR5A inv ctr 13, MOR-DOR inv ag 5 and MOR-DOR ag -1.
For CC(C)c1ccc(-n2c(O)c(C=NCCN3CCNCC3)c(=O)[nH]c2=S)cc1 the results were HTR5A ag ctr 10*, HTR5A inv ctr -39, MOR-DOR inv ag -4 and MOR-DOR ag 1.
For C[C@@H]1O[C@@H](O[C@H]2C[C@@H](O)[C@]3(CO)[C@H]4[C@H](O)C[C@]5(C)[C@@H](C6COC(=O)C6)CC[C@]5(O)[C@@H]4CC[C@]3(O)C2)[C@H](O)[C@H](O)[C@H]1O (some centres undefined) the results were HTR5A ag ctr 27, HTR5A inv ctr -81, MOR-DOR inv ag -404 and MOR-DOR ag 73*.
`COC(=O)C1=C(c2ccccc2)C[C@@H]2CC[C@H]1N2C(=O)NCc1cccc2ccccc12` gave HTR5A ag ctr 4, HTR5A inv ctr -10, MOR-DOR inv ag 2 and MOR-DOR ag 0.
Cc1cccc(N2CCN(Cc3ccc4c(c3)OCO4)CC2)c1C was read as HTR5A ag ctr 2, HTR5A inv ctr -5, MOR-DOR inv ag -23 and MOR-DOR ag 4.
Screening Cc1cc(N2C(=O)C3CCCN3C2c2ccccc2)no1 (centres undefined) returned HTR5A ag ctr 0, HTR5A inv ctr -13, MOR-DOR inv ag 16 and MOR-DOR ag -3.
For C[C@@H]1O[C@@H](O[C@@H]2C=C3CC[C@@H]4C(CC[C@]5(C)[C@@H](c6ccc(=O)oc6)CC[C@]45O)[C@@]3(C)CC2)[C@H](O)[C@H](O)[C@H]1O (some centres undefined) the results were HTR5A ag ctr 22*, HTR5A inv ctr -65, MOR-DOR inv ag -393 and MOR-DOR ag 68*.
COC(=O)C1=C(c2c(C)noc2C)C[C@@H]2CC[C@H]1N2C(=O)NCCOc1ccccc1 was read as HTR5A ag ctr 5, HTR5A inv ctr -20, MOR-DOR inv ag 15 and MOR-DOR ag -3.
`O=c1c2ccccc2nc(/C=C/c2ccc(O)cc2)n1-c1ccc(O)cc1` gave HTR5A ag ctr -3, HTR5A inv ctr 11, MOR-DOR inv ag -12 and MOR-DOR ag 3.
Screening CCn1nc(-c2ccccc2)nc2c(=O)n(C)c(=O)nc1-2 returned HTR5A ag ctr 9, HTR5A inv ctr 18, MOR-DOR inv ag -142 and MOR-DOR ag 24*.
Cc1cc(O)c2c3c(c(=O)oc2c1)CCC(C)C3 (centres undefined) was read as HTR5A ag ctr 1, HTR5A inv ctr -2, MOR-DOR inv ag 11 and MOR-DOR ag -2.
`O=c1c2ccccc2nc(/C=C/c2ccccc2F)n1-c1ccccc1O` gave HTR5A ag ctr -1, HTR5A inv ctr 3, MOR-DOR inv ag -150 and MOR-DOR ag 29*.
`Oc1c(Cl)cccc1Cc1cc(Cl)cc(Cl)c1O` gave HTR5A ag ctr 4, HTR5A inv ctr -14, MOR-DOR inv ag 0 and MOR-DOR ag 0.
CCOc1cccc(CNCCc2c(C)[nH]c3ccc(OC(F)(F)F)cc23)c1O was read as HTR5A ag ctr 16*, HTR5A inv ctr -63, MOR-DOR inv ag -111 and MOR-DOR ag 20*.
For CCCNC(=O)N1[C@H]2CC[C@@H]1C(C(=O)OC)=C(c1cccc(C#N)c1)C2 the results were HTR5A ag ctr 13*, HTR5A inv ctr -4, MOR-DOR inv ag 6 and MOR-DOR ag -1.
For C=CCCC1(CC(C)C)C(=O)NC(=S)NC1=O the results were HTR5A ag ctr 0, HTR5A inv ctr 0, MOR-DOR inv ag 9 and MOR-DOR ag -2.
For C[C@]12CC[C@H](O)C[C@H]1CC[C@@H]1[C@@H]2CC[C@]2(C)[C@@H](C3=CC(=O)OC3)CC[C@]12O the results were HTR5A ag ctr 37*, HTR5A inv ctr -74, MOR-DOR inv ag -395 and MOR-DOR ag 71*.
Screening CC(=O)OC1C2CCCC1C(N1CCCC1)CC2 (centres undefined) returned HTR5A ag ctr 13*!, HTR5A inv ctr 1, MOR-DOR inv ag 12 and MOR-DOR ag -3.
For Cc1cccc(CCNCc2cc3ccc(C)cc3[nH]c2=O)c1 the results were HTR5A ag ctr 12*, HTR5A inv ctr -43, MOR-DOR inv ag 5 and MOR-DOR ag -1.
